These results are taken from publication PMC9911399, “Two distinct binding modes provide the RNA-binding protein RbFox with extraordinary sequence specificity”.

Sequences and labels used below:
B1: CAAACUC (DNA:RNA)
RNA: GGGAGACCGGAAUUCAGAUUGUCCCAAACUCUUAAAUCCCGUCGUAGCCACCA
DNA 1: CAATCTGAATTCCGGTCTCCC
DNA 2: TGGTGGCTACGACGGGATT
B2: AGAAGAU (DNA:RNA)
RNA: B1 RNA with C25A, A26G, C29G, U30A, C31U
DNA 1: CAATCTGAATTCCGGTCTCCC
DNA 2: TGGTGGCTACGACGGGATT
B3: UCCCCGG (DNA:RNA)
RNA: B1 RNA with C25U, A26C, A27C, A28C, U30G, C31G
DNA 1: CAATCTGAATTCCGGTCTCCC
DNA 2: TGGTGGCTACGACGGGATT
B4: AAAAAGC (DNA:RNA)
RNA: B1 RNA with C25A, C29A, U30G
DNA 1: CAATCTGAATTCCGGTCTCCC
DNA 2: TGGTGGCTACGACGGGATT
B5: AAAUUGC (DNA:RNA)
RNA: B1 RNA with C25A, A28U, C29U, U30G
DNA 1: CAATCTGAATTCCGGTCTCCC
DNA 2: TGGTGGCTACGACGGGATT
B6: GCACGAA (DNA:RNA)
RNA: B1 RNA with C25G, A26C, A28C, C29G, U30A, C31A
DNA 1: CAATCTGAATTCCGGTCTCCC
DNA 2: TGGTGGCTACGACGGGATT
B7: GCACGAG (DNA:RNA)
RNA: B1 RNA with C25G, A26C, A28C, C29G, U30A, C31G
DNA 1: CAATCTGAATTCCGGTCTCCC
DNA 2: TGGTGGCTACGACGGGATT
B8: ACGCACG (DNA:RNA)
RNA: GGGAGACCGGAAUUCAGAUUGUCCACGCACGUUAAAUCCCGUCGUAGCCACCA
DNA 1: CAATCTGAATTCCGGTCTCCC
DNA 2: TGGTGGCTACGACGGGATT
B9: GCACGCG (DNA:RNA)
RNA: B8 RNA with A25G, G27A, A29G
DNA 1: CAATCTGAATTCCGGTCTCCC
DNA 2: TGGTGGCTACGACGGGATT
B10: ACGUCCG (DNA:RNA)
RNA: B8 RNA with C28U, A29C
DNA 1: CAATCTGAATTCCGGTCTCCC
DNA 2: TGGTGGCTACGACGGGATT
B11: GUCCACG (DNA:RNA)
RNA: B8 RNA with A25G, C26U, G27C
DNA 1: CAATCTGAATTCCGGTCTCCC
DNA 2: TGGTGGCTACGACGGGATT
B12: GCACGUG (DNA:RNA)
RNA: B8 RNA with A25G, G27A, A29G, C30U
DNA 1: CAATCTGAATTCCGGTCTCCC
DNA 2: TGGTGGCTACGACGGGATT
B13: CGCACCG (DNA:RNA)
RNA: B1 RNA with A26G, A27C, U30C, C31G
DNA 1: CAATCTGAATTCCGGTCTCCC
DNA 2: TGGTGGCTACGACGGGATT
B14: GCGCACG (DNA:RNA)
RNA: B8 RNA with A25G
DNA 1: CAATCTGAATTCCGGTCTCCC
DNA 2: TGGTGGCTACGACGGGATT
B15: CCGCACG (DNA:RNA)
RNA: B8 RNA with A25C
DNA 1: CAATCTGAATTCCGGTCTCCC
DNA 2: TGGTGGCTACGACGGGATT
B16: GCACGUA (DNA:RNA)
RNA: B8 RNA with A25G, G27A, A29G, C30U, G31A
DNA 1: CAATCTGAATTCCGGTCTCCC
DNA 2: TGGTGGCTACGACGGGATT
B17: GCACGUC (DNA:RNA)
RNA: B1 RNA with C25G, A26C, A28C, C29G
DNA 1: CAATCTGAATTCCGGTCTCCC
DNA 2: TGGTGGCTACGACGGGATT
B18: UGCUUUG (DNA:RNA)
RNA: B8 RNA with A25U, C26G, G27C, C28U, A29U, C30U
DNA 1: CAATCTGAATTCCGGTCTCCC
DNA 2: TGGTGGCTACGACGGGATT
B19: CUGAGUG (DNA:RNA)
RNA: B1 RNA with A26U, A27G, C29G, C31G
DNA 1: CAATCTGAATTCCGGTCTCCC
DNA 2: TGGTGGCTACGACGGGATT
B20: UCACCCA (DNA:RNA)
RNA: B8 RNA with A25U, G27A, A29C, G31A
DNA 1: CAATCTGAATTCCGGTCTCCC
DNA 2: TGGTGGCTACGACGGGATT

Changes are numbered by the printed parent chain; changes in the protein carry UniProt numbers. In all, about 16,000 sequences were measured (“ka relative to ugcaugu”: median about 0.096, highest 2% from about 0.35 on). This is one part of a sample in which the highest values are shown more often than they occur.

In the test the target is T1, RBFOX1 RRM RbFoxmut (Fox-RRM*) (Homo sapiens, UniProt Q9NWB1 109-208, R118D;E147R;N151S;E152T).
T1 sequence: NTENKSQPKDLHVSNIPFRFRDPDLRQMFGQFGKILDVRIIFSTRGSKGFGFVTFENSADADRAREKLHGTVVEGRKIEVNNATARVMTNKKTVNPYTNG
Description: EMSA; HiTS-Eq, 1 nM pool, 10 min; buffer printed only for the single-RNA assays: 10 mM Tris pH 7.5, 150 mM NaCl, 3.4 mM EDTA, 0.001% NP-40, 30 C. Particulars: tags: His6 N-terminal (pET28a); label: 5' 32P. In a few lines:
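Purified RbFox RRM (wild type or mutant) was equilibrated for 10 min in 50 µL with 1 nM of a 5′-radiolabelled pool of RNA with 7 randomized nucleotides, its flanks annealed to DNA oligonucleotides, across increasing protein concentrations. Free RNA was separated by 8% native PAGE, excised, reverse-transcribed, PCR-barcoded and sequenced on an Illumina HiSeq 2500. Relative association constants came from read-count changes of each variant against the control reaction, normalised to the cognate motif.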
As to B1, the binding signal is 0.0603 KA relative to UGCAUGU.

With B2, the binding signal is 0.0749 KA relative to UGCAUGU.

On to B3, for which the binding signal is 0.0768 KA relative to UGCAUGU.

B4: the binding signal was 0.0699 KA relative to UGCAUGU.

In the case of B5, the binding signal is 0.0959 KA relative to UGCAUGU.

Regarding B6, the binding signal is 0.256 KA relative to UGCAUGU.

Turning to B7, the binding signal is 0.405 KA relative to UGCAUGU.

With B8, the binding signal was 0.354 KA relative to UGCAUGU.

In the case of B9, the binding signal is 0.184 KA relative to UGCAUGU.

With B10, the binding signal was 0.121 KA relative to UGCAUGU.

For B11, the binding signal is 0.114 KA relative to UGCAUGU.

As to B12, the binding signal is 0.324 KA relative to UGCAUGU.

Turning to B13, the binding signal is 0.17 KA relative to UGCAUGU.

On to B14, for which the binding signal was 0.397 KA relative to UGCAUGU.

Turning to B15, the binding signal was 0.236 KA relative to UGCAUGU.

As for B16, the binding signal was 0.382 KA relative to UGCAUGU.

For B17, the binding signal was 0.117 KA relative to UGCAUGU.

Regarding B18, the binding signal was 0.179 KA relative to UGCAUGU.

Regarding B19, the binding signal was 0.142 KA relative to UGCAUGU.

Take B20: the binding signal is 0.0824 KA relative to UGCAUGU.
